Assay outcomes: PubChem BioAssay, The Scripps Research Institute Molecular Screening Center
Sampled rows, rich in hits. Any-hit rate of the full collection: about 2.6%.
IEC-6 cytotox: cytotoxicity in IEC-6 intestinal epithelial cells, primary screen, cytotoxicity control for KLF5 inhibitor project, cell-based, luminescence; IEC-6 cytotoxicity, luminescence viability; inhibition, % at 5 µM; actives 0.78% (n = 290,000); AID 1825, 2009; in the data active means inhibition above about 22%
Ba/F3 V617F tox: reduced viability of JAK2V617F-dependent Ba/F3 cells, primary screen, JAK2V617F inhibitor project, cell-based, Ba/F3 EpoR-JAK2V617F, luminescence | inhibition, % at 5.6 µM | AID 1446, 2008 | actives 1.1% (n = 220,000) | ATP luminescence;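 active means inhibition above the campaign mean plus 3 SD over all tested compounds, cut at about 24% in these data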;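 further: cytokine-independent growth of Ba/F3 cells driven by EpoR plus mutant JAK2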
BaF3 parental: parental Ba/F3 cell viability inhibition, counter-screen for JAK2V617F inhibitor project, murine pro-B, CellTiter-Glo luminescence | actives 1.1% (n = 220,000) | CellTiter-Glo ATP luminescence | inhibition, % at 5.6 µM;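 active means inhibition above a per-campaign cutoff, the mean inhibition of all tested compounds plus 3 SD, cut at about 27% in these data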
GPR7 antagonist: GPR7 receptor antagonists, primary screen, cell-based, fluorescence, single concentration. inhibition, % at 4.4 µM. Neuropeptides B/W receptor type 1 (Homo sapiens), P48145. GPR7-expressing cells, fluorescence antagonist assay. actives 1.1% (n = 290,000); in the data active means inhibition above about 16%, passing the limit was not always enough;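 further: cells stimulated with the agonist NPW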
Target sequence (P48145 whole entry, looked up): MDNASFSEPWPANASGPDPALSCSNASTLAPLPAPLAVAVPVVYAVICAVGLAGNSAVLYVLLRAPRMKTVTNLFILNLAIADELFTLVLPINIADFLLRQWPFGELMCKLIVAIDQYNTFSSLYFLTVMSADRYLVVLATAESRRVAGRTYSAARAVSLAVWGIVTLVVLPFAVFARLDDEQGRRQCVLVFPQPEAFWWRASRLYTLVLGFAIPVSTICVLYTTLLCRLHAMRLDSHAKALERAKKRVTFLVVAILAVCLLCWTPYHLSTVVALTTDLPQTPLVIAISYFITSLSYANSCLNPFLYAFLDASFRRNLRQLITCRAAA
FID counter: compounds displacing fluorescent DNA intercalator, primary screen, artefact control for HCV NS3 helicase inhibitor project, biochemical, FID fluorescence | DNA fluorescent intercalator displacement | inhibition, % at 7.9 µM | actives 0.17% (n = 290,000); in the data active means inhibition above about 37%;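 further: higher means more ethidium bromide displaced from hairpin DNA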
KLF5 inh: KLF5 expression inhibitors, primary screen, DLD-1 cells, luminescence. AID 1700, 2009. inhibition, % at 5 µM. DLD-1 KLF5 promoter-luciferase reporter. actives 0.23% (n = 290,000);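 active means inhibition above a per-plate limit of that plate's mean compound inhibition plus 3 SD, cut at about 60% in these data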;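 further: higher means less KLF5 promoter-driven luciferase light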
Hits are given with their value; . = inactive; / = no result shown.

SMILES	IEC-6 cytotox	Ba/F3 V617F tox	BaF3 parental	GPR7 antagonist	FID counter	KLF5 inh
CNCC[C@H](Oc1cccc2ccccc12)c1cccs1	.	.	.	38	41	.
CCc1ccc2[nH]c(=O)c(C(c3nnnn3Cc3ccccc3)N3CCOCC3)cc2c1 (configuration not stated)	.	.	.	.	.	.
O=C1CNC(=S)N1Cc1ccc(F)cc1	.	/	/	.	.	.
COc1ccc2nc(N=Nc3ccc(N(C)C)cc3)sc2c1	.	.	.	.	.	.
CC(=O)c1ccc(NS(=O)(=O)c2ccc(-c3cnc(C4CC4)o3)cc2)cc1	.	/	/	.	.	.
O=C(c1ccc(Br)o1)N1CCN(C23CC4CC(CC(C4)C2)C3)CC1	.	/	/	.	.	.
CN(CCCC(=O)NCc1ccco1)S(=O)(=O)c1ccccc1	.	.	.	16	.	.
COc1ccc2c(c1)c1ccc3c(c1n2C)C(=O)C=CC3=O	.	57.6	34.8	.	.	.
Cn1cnc([N+](=O)[O-])c1S(=O)(=O)c1cccc(Cl)c1	68	86	102	.	.	.
Cc1ccccc1CNc1nc(N)n(-c2ccccc2)n1	.	.	96	.	.	.
Cc1cc(C)n(C(=O)c2cccc(S(=O)(=O)N3CCCC3)c2)n1	.	.	.	21	.	.
OCCN1CCN(c2nc(-c3ccccc3)nc3c2oc2ccccc23)CC1	.	.	.	.	43	.
CC(=O)Oc1ccc(C(=O)Nc2ccccc2C(=O)N2CCCCC2)cc1	.	.	.	.	.	.
C[n+]1c2n(c3ccccc31)N=C(c1ccc(-c3ccccc3)cc1)CS2	.	99	71	.	.	.
N/C(Cc1ccc(Cl)c(Cl)c1)=N\OC(=O)c1cccs1	.	.	.	20	.	.
Cc1ccc(NC(=S)N/N=C/c2c(Cl)cccc2Cl)c(C)c1	.	70	72	.	.	.
Oc1ccc(O)c(Cc2nc3ccccc3s2)c1	.	.	.	33	.	.
COc1cc(NC(=O)CSc2ccccc2)c(C(=O)O)cc1OC	.	.	.	.	.	.
O=C(c1ccccc1)c1nc[nH]c1C(=O)Nc1ccccc1	.	.	.	.	.	.
CCN(CC)C(=O)c1sc(NC(=O)c2cccs2)c(C#N)c1C	.	.	.	.	.	.
c1cn(CCCNC2=NCCCCC2)cn1	.	.	90.7	.	.	.
Nc1nonc1C(=O)NCCNCc1cc(Br)ccc1OCc1ccccc1F	.	24	51	77	40	.
c1cn(CCCNc2ncnc3sc4c(c23)CCC4)cn1	.	.	.	.	.	.
c1ccc(CNc2ncnc3nc[nH]c23)cc1	.	.	.	.	.	.
Clc1ccc2[nH]c3c(NCCCN4CCOCC4)ncnc3c2c1	.	.	.	20	38	.
SMILES	IEC-6 cytotox	Ba/F3 V617F tox	BaF3 parental	GPR7 antagonist	FID counter	KLF5 inh
CCN1CCN(c2cc(C)c3cc(NC(=S)N4CCN(c5ccccc5)CC4)ccc3n2)CC1	.	.	.	.	.	.
COc1ccc(C(=O)COc2ccc3c(C)cc(=O)oc3c2)cc1	.	/	/	.	.	.
CN(C)c1cc(NC(=O)CN2CCCC2)c2ccccc2n1	.	.	.	.	55	.
C=CCn1c(-c2ccc(OC)cc2)nc2ccccc21	.	42	38	.	.	.
O=C1NC(=S)S/C1=C\C=C\c1ccc([N+](=O)[O-])o1	.	31	.	.	.	.
O=C(NNC(=O)C12CC3CC(CC(C3)C1)C2)c1cnccn1	.	.	.	.	.	.
O=C(NCc1cccnc1)NC1(C(F)(F)F)Oc2ccc(Cl)cc2O1 (configuration not stated)	.	52	39	.	.	.
Cc1cc(NC(=O)NC2(C(F)(F)F)Oc3ccc(Cl)cc3O2)no1 (configuration not stated)	.	51	28	.	.	.
O=C(NCc1cccnc1)c1ccc(COc2ccc(Cl)cc2Cl)o1	.	.	.	.	.	.
COc1nnc(-c2ccc(N3CCCCC3)c(N)c2)c2ccccc12	.	37	46	.	.	.
CCOc1ccc(Nc2ccnc3cc(Cl)ccc23)cc1	.	.	.	.	.	.
OC(CNCc1ccccc1F)(c1ccc(F)cc1)c1ccc(F)cc1	.	.	.	.	.	.
CCOc1ccc(S(=O)(=O)N2CCN(c3ncccn3)CC2)cc1	.	/	/	.	.	.
CCC1(C)Cc2c(C#N)c(N)n(-c3ccccc3)c(=O)c2CO1 (configuration not stated)	.	.	.	.	.	.
CC1CCCC(C)N1S(=O)(=O)c1ccc(NC(=O)CCn2cnc3ccccc3c2=O)cc1 (configuration not stated)	.	.	.	.	.	.
N#Cc1c(Nc2ccccc2)sc(C(=O)c2ccc(F)cc2)c1N	.	.	.	.	.	.
CCCCc1nnc2c(N(C)S(=O)(=O)c3ccccc3)nc3ccccc3n12	.	.	.	.	.	.
O=C(COc1ccc(C(=O)Nc2ccc(Cl)cc2)cc1)NCc1ccccc1	.	.	.	.	.	.
CN(C)CCCNS(=O)(=O)c1ccc(N2CCC(c3ccc(Cl)cc3)=N2)cc1	.	.	.	41	37	.
CCN1CCN(c2ccc(S(=O)(=O)N3CCCCC3)cc2NC(=O)/C=C/c2cccc(OC)c2OC)CC1	.	/	/	.	38	.
Cc1ccc(NC(=O)/C(CN(C)C)=N\O)cc1	.	.	.	.	.	.
Nc1cc2c3c(cccc3c1)C(=O)N(CCN1CCCC1)C2=O	62	97	83	.	.	.
Cc1cc2nc3ccc(=[N+](C)C)cc-3sc2cc1N	.	68	85	.	104	.
CCCN1CCc2c(sc(NC(=O)c3ccc(S(=O)(=O)N(C)c4ccccc4)cc3)c2C(=O)NC)C1	.	/	/	.	44	.
CCN(CC)CCN1C(=O)c2cccc3cc(N)cc(c23)C1=O	.	82	70	.	.	.
